PubChem BioAssay (EPA / NIEHS)
Records with an inconclusive call do not appear. Calls of active or inactive are those of the source. How the source made its calls, unless noted: active means hit-call score of the fitted dose curve at least 0.9, where 1 is the maximum; inactive means score below 0.9.

How the values were obtained:
[1] = target: Transcription factor E2F1 (Homo sapiens) (UniProt Q01094); test: ATG_E2F_CIS: Attagene CIS-FACTORIAL HepG2 Assay for human E2F Transcription Factor 1 (AID 2282935); details: HepG2 Attagene cis-reporter, E2F reporter RNA transcripts; actives raise or lower the signal
How it was run: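 Transient MRTU transfection of HepG2; 24 h compound exposure; RNA → oligo(dT) RT → PCR → FAM label → HpaI cut → CE fluorescence. Gain/loss of signal fit against DMSO.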

[2] = ATG_GATA_CIS: Attagene CIS-FACTORIAL HepG2 Assay for human GATA Binding Protein (AID 2282944); details: HepG2 GATA cis-element reporter, Attagene multiplex mRNA; actives raise or lower the signal
How it was run: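 Read-out: fluorescent reporter mRNA fragments resolved by capillary electrophoresis after RT-PCR. Human liver HepG2 cells carried transiently transfected cis-regulated reporter constructs; chemicals incubated 24 h; gain or loss of signal fitted relative to DMSO.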

[3] = target: Hypoxia-inducible factor 1-alpha (Homo sapiens) (UniProt Q16665); test: ATG_HIF1a_CIS: Attagene CIS-FACTORIAL HepG2 Assay for human Hypoxia Inducible Factor 1 (HIF1A) (AID 2282951); details: HepG2 Attagene cis-factorial HIF1a reporter transcription; actives raise or lower the signal
How it was run: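 HepG2 cells transiently transfected with multiple cis-regulated reporter transcription units measure endogenous transcription factor activity. After 24 h exposure, reporter mRNA is quantified by RT-PCR with 6-FAM labelling, HpaI digestion and capillary electrophoresis. Bidirectional fitting against DMSO.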

[4] = target: Hepatocyte nuclear factor 6 (Homo sapiens) (UniProt Q9UBC0); test: ATG_HNF6_CIS: Attagene CIS-FACTORIAL HepG2 Assay for human Hepatocyte Nuclear Factor 6 (HNF6) (AID 2282952); details: HepG2 Attagene cis-factorial HNF6 reporter transcription; actives raise or lower the signal
How it was run: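 Twenty-four-hour chemical treatment of reporter-transfected HepG2 cells precedes RNA isolation, DNase-treated reverse transcription and PCR of reporter sequences. Labelled fragments are sized by capillary electrophoresis and fitted bidirectionally versus DMSO.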

[5] = target: Heat shock factor protein 1 (Homo sapiens) (UniProt Q00613); test: ATG_HSE_CIS: Attagene CIS-FACTORIAL HepG2 Assay for human Heat Shock Transcription Factor 1 (HSE) (AID 2282953); details: HepG2 HSE cis-reporter, Attagene RNA transcription; actives raise or lower the signal
How it was run: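 Read-out: fluorescence of reporter-specific RT-PCR fragments separated by capillary electrophoresis. HepG2 carrying transfected cis-element reporter units; 24 h dosing; activity fitted in both directions relative to DMSO baseline.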

[6] = ATG_PXRE_CIS: Attagene CIS-FACTORIAL HepG2 Assay for human Pregnane X Receptor Element (PXRE) (AID 2282957); details: HepG2 Attagene CIS-FACTORIAL PXRE reporter, mRNA; actives raise or lower the signal
How it was run: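 Bidirectional activity, baselined to DMSO, derived from reporter mRNA fluorescence (RT-PCR plus capillary electrophoresis) in HepG2 cells bearing cis-promoter reporter units, 24 h exposure.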

[7] = ATG_VDRE_CIS: Attagene CIS-FACTORIAL HepG2 Assay for human Vitamin D Receptor Element (VDRE) (AID 2282968); details: HepG2 VDRE cis-reporter transcription, actives raise or lower the signal
How it was run: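 Transient MRTU transfection of HepG2, 24 h compound exposure. Readout: reporter transcripts via RT-PCR and capillary electrophoresis, fluorescence. Bidirectional fit vs DMSO.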

[8] = target: X-box-binding protein 1 (Homo sapiens) (UniProt P17861); test: ATG_Xbp1_CIS: Attagene CIS-FACTORIAL HepG2 Assay for human X-box Binding Protein 1 (XBP1) (AID 2282972); details: HepG2 XBP1 cis-element reporter, Attagene multiplex; actives raise or lower the signal
How it was run: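 Read-out: fluorescent reporter mRNA fragments resolved by capillary electrophoresis after RT-PCR. Human HepG2 liver cells carried transfected cis-promoter reporter units and were exposed to chemicals for 24 hours. Gain or loss of signal fitted relative to DMSO baseline.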

[9] = ATG_M_06_TRANS: Attagene TRANS-FACTORIAL HepG2 Assay for M06 Transcription Factor (Internal Marker) (AID 2282983; active means hit-call score of the fitted dose curve at least 0.9, where 1 is the maximum); details: HepG2 Attagene TRANS M06 internal marker reporter
How it was run: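 Multi-reporter-transfected HepG2, 24 h treatment; reporter transcripts quantified via RT-PCR, primer-extension labelling and CE. DMSO-normalized gain-of-signal fit.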

[10] = target: Transcriptional activator Myb (Homo sapiens) (UniProt P10242); test: ATG_Myb_CIS: Attagene CIS-FACTORIAL HepG2 Assay for human Myeloblastosis (Myb) Proto-Oncogene Transcription Factor (AID 2282986); details: HepG2 Attagene CIS-FACTORIAL Myb reporter transcription; actives raise or lower the signal
How it was run: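 Transiently transfected HepG2 cells carrying a multiplexed cis-promoter reporter set report endogenous Myb activity after 24 h compound exposure. Reporter mRNA is read by RT-PCR with capillary electrophoresis of fluorescent products, fitted bidirectionally against DMSO.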

[11] = ATG_NFI_CIS: Attagene CIS-FACTORIAL HepG2 Assay for human Nuclear Factor I (NFI) (AID 2282989); details: HepG2 cis-regulatory reporter, NFI response element transcription; actives raise or lower the signal
How it was run: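 Read-out: reporter mRNA via RT-PCR plus capillary electrophoresis with fluorescence detection. Transiently transfected HepG2 (endogenous TF activity on cis promoters), 24 h compound exposure; gain or loss of signal fitted against DMSO.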

[12] = target: Myc proto-oncogene protein (Homo sapiens) (UniProt P01106); test: ATG_Myc_CIS: Attagene CIS-FACTORIAL HepG2 Assay for human Myelocytomatosis (Myc) Proto-Oncogene Transcription Factor (AID 2282990); details: HepG2, Attagene cis-reporter transcription factor activity; actives raise or lower the signal
How it was run: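 Read-out: fluorescent reporter mRNA fragments resolved by capillary electrophoresis after RT-PCR. Human HepG2 liver cells carried transfected cis-element reporter units and were dosed for 24 h. Gain or loss of signal fitted relative to DMSO baseline.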

[13] = ATG_NRF2_ARE_CIS: Attagene CIS-FACTORIAL HepG2 Assay for human Nuclear Factor Erythroid 2 Related Factor 2 (NFR2) response to Antioxidant Response Elements (ARE) (AID 2282992); details: HepG2 Attagene ARE/NRF2 reporter, transcription factor activity; actives raise or lower the signal;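 on AC50: reporter mRNA level measured by RT-PCR and capillary electrophoresis fluorescence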
How it was run: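 Readout: reporter mRNA quantified by RT-PCR plus FAM-labelled primer extension, HpaI digestion and capillary electrophoresis, 24 h after dosing transfected HepG2 cells. Gain or loss of signal is fitted bidirectionally against DMSO baseline.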

[14] = target: Cellular tumor antigen p53 (Homo sapiens) (UniProt P04637); test: ATG_p53_CIS: Attagene CIS-FACTORIAL HepG2 Assay for human p53 Transcription Factor (AID 2282994); details: HepG2 p53 cis-element reporter, Attagene mRNA; actives raise or lower the signal
How it was run: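 Read-out: reporter mRNA by RT-PCR plus capillary electrophoresis with fluorescence detection. Human HepG2 liver cells carried transfected multi-reporter cis-element constructs, dosed 24 h. Gain or loss of signal fitted bidirectionally against DMSO control.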

[15] = target: Cellular tumor antigen p53 (Homo sapiens) (UniProt P04637); test: TOX21_p53_BLA_p2_ratio: Tox21 HCT-116 p53 Agonism Beta-lactamase Assay, Ratio, Phase 2 (AID 2283592; active means hit-call score of the fitted dose curve at least 0.9, where 1 is the maximum)
How it was run: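 DMSO-normalized, positive-direction endpoint derived from the 460 nm/530 nm FRET ratio in HCT116 p53 beta-lactamase reporter cells exposed 16 h at 37C and loaded with CCF4-AM for 2 h.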

[16] = target: Transcription factor Sp1 (Homo sapiens) (UniProt P08047); test: ATG_Sp1_CIS: Attagene CIS-FACTORIAL HepG2 Assay for human Specificity Protein 1 (Sp1) (AID 2282961); details: HepG2 Sp1 cis-reporter transcription, actives raise or lower the signal
How it was run: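 HepG2 cells transiently transfected with multiplexed cis-regulated reporter constructs, chemical exposure 24 h. Reporter mRNA quantified by RT-PCR with capillary electrophoresis; bidirectional fit relative to DMSO.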

[17] = target: Signal transducer and activator of transcription 3 (Homo sapiens) (UniProt P40763); test: ATG_STAT3_CIS: Attagene CIS-FACTORIAL HepG2 Assay for human Signal Transducer and Activator of Transcription 3 (STAT3) (AID 2282963); details: HepG2, Attagene cis-factorial STAT3 reporter transcription; actives raise or lower the signal
How it was run: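 Readout: fluorescent reporter mRNA fragments resolved by capillary electrophoresis. Setup: HepG2 transfected with MRTUs reporting endogenous transcription-factor activity, dosed 24 h. Gain or loss of signal fitted bidirectionally against DMSO control.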

[18] = ATG_TAL_CIS: Attagene CIS-FACTORIAL HepG2 Assay for human TAL Basal Promoter (AID 2282966); details: HepG2 Attagene cis-factorial TAL promoter reporter; actives raise or lower the signal;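 further: background control endpoint measuring basal TAL promoter reporter mRNA not a specific factor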
How it was run: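 Human hepatoma HepG2 cells, transfected with promoter-regulated reporter units, were treated 24 h. Reporter transcript levels, measured through RT-PCR and capillary electrophoresis, were fitted for gain or loss relative to DMSO.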

[19] = target: CCAAT/enhancer-binding protein beta (Homo sapiens) (UniProt P17676); test: ATG_C_EBP_CIS: Attagene CIS-FACTORIAL HepG2 Assay for human CCAAT/Enhancer Binding Protein (C/EBP) beta (AID 2282927); details: HepG2 Attagene cis-factorial transcription factor reporter; actives raise or lower the signal
How it was run: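 Transiently transfected HepG2 (MRTU library, endogenous TF-driven promoters); 24 h dosing; total RNA → oligo(dT) RT → PCR → 6-FAM primer extension → HpaI digest → CE; fit bidirectionally vs DMSO.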

[20] = ATG_Sox_CIS: Attagene CIS-FACTORIAL HepG2 Assay for human SRY-box transcription factor (SOX) (AID 2282960); details: HepG2 Attagene cis-factorial SOX reporter, mRNA; actives raise or lower the signal
How it was run: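 HepG2 cells transiently transfected with multiple cis-regulated reporter units, then dosed for 24 h. Reporter mRNA quantified by RT-PCR, fluorescent labelling, HpaI digestion and capillary electrophoresis; bidirectional fit versus DMSO.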

Measured: AC50

Chain of Hepatocyte nuclear factor 6 (Homo sapiens) (Q9UBC0 whole entry, looked up, the tested form may be a part): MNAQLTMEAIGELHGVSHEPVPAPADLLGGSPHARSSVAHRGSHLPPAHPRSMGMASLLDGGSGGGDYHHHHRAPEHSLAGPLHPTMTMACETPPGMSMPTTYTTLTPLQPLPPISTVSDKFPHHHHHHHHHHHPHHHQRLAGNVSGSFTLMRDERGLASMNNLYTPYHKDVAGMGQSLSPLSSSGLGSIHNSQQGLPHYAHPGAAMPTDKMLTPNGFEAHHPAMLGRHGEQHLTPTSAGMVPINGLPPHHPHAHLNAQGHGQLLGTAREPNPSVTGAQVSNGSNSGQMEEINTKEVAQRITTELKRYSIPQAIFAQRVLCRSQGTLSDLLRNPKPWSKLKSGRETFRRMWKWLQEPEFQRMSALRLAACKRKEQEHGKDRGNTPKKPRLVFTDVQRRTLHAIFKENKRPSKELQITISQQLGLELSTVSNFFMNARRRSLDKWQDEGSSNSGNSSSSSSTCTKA
Chain of X-box-binding protein 1 (Homo sapiens) (P17861 whole entry, looked up, the tested form may be a part): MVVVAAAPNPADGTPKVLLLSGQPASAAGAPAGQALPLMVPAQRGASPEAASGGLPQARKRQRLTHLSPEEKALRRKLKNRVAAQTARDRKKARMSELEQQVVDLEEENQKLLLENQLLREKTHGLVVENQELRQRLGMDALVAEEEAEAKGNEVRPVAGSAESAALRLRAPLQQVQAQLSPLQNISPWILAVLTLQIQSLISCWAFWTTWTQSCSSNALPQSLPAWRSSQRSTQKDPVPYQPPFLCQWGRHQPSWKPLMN
Chain of Transcription factor Sp1 (Homo sapiens) (P08047 whole entry, looked up): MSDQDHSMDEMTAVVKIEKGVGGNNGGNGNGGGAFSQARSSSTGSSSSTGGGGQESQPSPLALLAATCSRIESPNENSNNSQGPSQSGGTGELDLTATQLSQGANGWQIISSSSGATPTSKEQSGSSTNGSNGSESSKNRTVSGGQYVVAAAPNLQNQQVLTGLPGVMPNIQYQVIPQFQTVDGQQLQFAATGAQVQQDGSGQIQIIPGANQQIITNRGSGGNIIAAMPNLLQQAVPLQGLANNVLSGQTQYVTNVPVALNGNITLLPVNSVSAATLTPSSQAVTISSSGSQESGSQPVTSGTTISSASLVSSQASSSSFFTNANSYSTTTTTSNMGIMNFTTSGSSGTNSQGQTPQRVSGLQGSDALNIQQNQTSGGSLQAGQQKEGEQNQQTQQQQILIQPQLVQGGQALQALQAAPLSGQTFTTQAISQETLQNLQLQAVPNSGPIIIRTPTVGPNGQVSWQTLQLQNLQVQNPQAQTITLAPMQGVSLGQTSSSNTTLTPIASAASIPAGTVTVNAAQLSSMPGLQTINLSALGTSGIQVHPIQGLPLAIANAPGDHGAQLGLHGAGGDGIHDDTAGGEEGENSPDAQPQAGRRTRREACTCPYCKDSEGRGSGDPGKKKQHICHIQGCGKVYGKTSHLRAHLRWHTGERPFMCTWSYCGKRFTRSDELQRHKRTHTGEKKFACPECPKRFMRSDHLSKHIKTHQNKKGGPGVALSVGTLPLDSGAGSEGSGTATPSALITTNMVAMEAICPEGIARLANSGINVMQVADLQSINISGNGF
Chain of Transcriptional activator Myb (Homo sapiens) (P10242 whole entry, looked up): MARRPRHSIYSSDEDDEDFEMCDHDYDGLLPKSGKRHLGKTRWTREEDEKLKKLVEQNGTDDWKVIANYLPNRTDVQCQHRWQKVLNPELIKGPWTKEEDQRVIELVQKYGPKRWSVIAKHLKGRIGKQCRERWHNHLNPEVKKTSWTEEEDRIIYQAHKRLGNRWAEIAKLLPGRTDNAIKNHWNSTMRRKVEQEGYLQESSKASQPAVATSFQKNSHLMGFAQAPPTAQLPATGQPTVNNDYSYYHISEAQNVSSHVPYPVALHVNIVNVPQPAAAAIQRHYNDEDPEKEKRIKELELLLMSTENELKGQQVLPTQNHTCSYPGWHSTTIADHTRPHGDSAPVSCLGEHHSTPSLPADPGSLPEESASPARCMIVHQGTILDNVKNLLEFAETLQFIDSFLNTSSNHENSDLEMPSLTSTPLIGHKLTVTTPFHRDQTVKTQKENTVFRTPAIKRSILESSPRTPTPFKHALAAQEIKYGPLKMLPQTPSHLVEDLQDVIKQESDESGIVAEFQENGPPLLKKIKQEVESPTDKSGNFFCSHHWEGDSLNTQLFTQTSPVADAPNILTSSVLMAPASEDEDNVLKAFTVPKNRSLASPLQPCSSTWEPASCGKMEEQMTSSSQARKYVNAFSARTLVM
Chain of Signal transducer and activator of transcription 3 (Homo sapiens) (P40763 whole entry, looked up, the tested form may be a part): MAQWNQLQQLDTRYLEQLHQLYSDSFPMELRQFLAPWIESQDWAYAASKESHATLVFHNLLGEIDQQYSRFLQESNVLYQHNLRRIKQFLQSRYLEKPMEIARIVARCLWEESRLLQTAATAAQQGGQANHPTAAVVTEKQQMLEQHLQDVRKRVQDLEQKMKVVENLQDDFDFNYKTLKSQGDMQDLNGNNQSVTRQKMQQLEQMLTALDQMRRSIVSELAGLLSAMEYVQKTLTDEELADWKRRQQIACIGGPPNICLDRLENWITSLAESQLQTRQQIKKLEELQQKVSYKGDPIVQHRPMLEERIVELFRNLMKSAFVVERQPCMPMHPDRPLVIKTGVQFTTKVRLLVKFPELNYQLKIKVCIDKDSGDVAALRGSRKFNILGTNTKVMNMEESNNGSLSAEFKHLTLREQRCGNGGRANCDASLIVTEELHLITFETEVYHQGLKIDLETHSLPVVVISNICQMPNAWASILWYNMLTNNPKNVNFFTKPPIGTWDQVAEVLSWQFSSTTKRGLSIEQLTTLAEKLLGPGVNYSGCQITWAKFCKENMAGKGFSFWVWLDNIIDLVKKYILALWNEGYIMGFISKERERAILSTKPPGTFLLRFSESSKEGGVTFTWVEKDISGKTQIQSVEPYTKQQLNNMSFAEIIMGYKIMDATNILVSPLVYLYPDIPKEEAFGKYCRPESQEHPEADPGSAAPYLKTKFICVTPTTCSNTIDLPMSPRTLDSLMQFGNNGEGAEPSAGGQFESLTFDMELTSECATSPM
Chain of Transcription factor E2F1 (Homo sapiens) (Q01094 whole entry, looked up): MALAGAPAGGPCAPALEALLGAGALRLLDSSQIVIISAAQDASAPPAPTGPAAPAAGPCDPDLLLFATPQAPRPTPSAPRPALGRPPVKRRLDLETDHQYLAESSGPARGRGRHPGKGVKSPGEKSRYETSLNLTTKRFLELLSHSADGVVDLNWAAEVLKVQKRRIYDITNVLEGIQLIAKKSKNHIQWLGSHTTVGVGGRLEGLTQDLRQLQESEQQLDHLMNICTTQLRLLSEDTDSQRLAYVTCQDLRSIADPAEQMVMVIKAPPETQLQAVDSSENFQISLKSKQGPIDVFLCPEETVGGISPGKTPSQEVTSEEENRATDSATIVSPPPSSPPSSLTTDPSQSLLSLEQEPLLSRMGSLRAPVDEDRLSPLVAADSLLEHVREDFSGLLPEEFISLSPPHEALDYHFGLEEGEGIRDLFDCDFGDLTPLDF
Chain of Heat shock factor protein 1 (Homo sapiens) (Q00613 whole entry, looked up, the tested form may be a part): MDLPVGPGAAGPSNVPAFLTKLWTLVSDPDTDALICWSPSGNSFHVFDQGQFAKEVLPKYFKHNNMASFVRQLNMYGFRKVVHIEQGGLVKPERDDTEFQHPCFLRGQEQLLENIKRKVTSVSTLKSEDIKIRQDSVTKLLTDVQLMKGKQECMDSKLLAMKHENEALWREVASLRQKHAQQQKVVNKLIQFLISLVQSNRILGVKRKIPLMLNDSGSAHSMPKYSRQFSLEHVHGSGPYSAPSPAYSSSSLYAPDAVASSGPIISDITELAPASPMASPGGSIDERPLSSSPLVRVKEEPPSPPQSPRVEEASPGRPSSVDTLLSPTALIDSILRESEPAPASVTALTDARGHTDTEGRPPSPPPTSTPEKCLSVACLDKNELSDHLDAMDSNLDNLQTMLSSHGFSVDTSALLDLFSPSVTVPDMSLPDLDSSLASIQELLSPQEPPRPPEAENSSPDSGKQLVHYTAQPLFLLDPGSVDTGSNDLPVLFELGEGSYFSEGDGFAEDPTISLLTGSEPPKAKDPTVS
Chain of Hypoxia-inducible factor 1-alpha (Homo sapiens) (Q16665 whole entry, looked up): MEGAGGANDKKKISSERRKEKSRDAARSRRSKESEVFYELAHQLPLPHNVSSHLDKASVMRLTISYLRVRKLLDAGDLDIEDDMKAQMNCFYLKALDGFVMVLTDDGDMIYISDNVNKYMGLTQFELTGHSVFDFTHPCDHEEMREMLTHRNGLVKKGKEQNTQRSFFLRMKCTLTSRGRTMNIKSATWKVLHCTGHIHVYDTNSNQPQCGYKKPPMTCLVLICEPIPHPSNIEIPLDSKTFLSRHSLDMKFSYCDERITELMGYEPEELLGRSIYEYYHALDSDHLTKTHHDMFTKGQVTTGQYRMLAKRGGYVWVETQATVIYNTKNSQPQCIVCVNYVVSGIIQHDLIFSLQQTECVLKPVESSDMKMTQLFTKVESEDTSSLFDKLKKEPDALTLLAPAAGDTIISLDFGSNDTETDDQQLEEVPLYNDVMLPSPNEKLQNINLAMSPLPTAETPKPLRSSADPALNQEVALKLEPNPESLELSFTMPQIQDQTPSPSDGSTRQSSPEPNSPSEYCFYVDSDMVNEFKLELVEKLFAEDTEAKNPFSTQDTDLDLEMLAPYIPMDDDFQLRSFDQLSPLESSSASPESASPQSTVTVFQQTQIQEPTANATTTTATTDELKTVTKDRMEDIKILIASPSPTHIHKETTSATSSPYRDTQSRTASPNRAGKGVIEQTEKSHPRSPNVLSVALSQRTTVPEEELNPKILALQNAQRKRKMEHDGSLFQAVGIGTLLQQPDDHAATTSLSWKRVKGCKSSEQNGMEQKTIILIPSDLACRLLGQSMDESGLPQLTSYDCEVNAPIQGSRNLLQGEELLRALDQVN

Cc1ccccc1S(N)(=O)=O
active: [7] 26.5 µM
not listed: [16] | [17] | [18] | [19] | [20]
inactive: all other assays above

CCCCCC1CCCC(=O)O1 (configuration not stated)
active: [6] 44.5 µM
not listed: [8] | [9] | [19] | [20]
inactive: all other assays above

CCCCCCCCCCC1CO1 (configuration not stated)
active: [6] 27 µM | [16] 154 µM | [13] 128 µM
not listed: [1] | [9] | [20]
inactive: all other assays above

CC(=O)c1nccs1
inactive: [1] | [3] | [4] | [5] | [6] | [16] | [7] | [11] | [13] | [14] | [15]

O=C(OCc1ccccc1)c1ccccc1
active: [3] 175 µM
not listed: [6] | [14] | [15] | [18] | [19]
inactive: all other assays above

CCCC(=O)OC/C=C(\C)CCC=C(C)C
inactive: [1] | [2] | [3] | [4] | [5] | [20] | [7] | [8] | [9] | [11] | [13]

COc1ccccc1OCC(O)CO (configuration not stated)
not listed: [1] | [3] | [5] | [8] | [9] | [12] | [17] | [18]
inactive: all other assays above
